Where “and” joins values, the source holds several entries; their conditions need not be identical. Identical values can stand only once. Records with an inconclusive call do not appear. Calls of active or inactive are those of the source. Calls come from the whole dose curve; as a rule, active = well fitted inhibition curve with a large enough effect in the main read-out, with a control signal flat; inconclusive = small, poorly fitted or top-dose-only effect, or a change in a side signal; inactive = flat fitted curve, though single readings scatter.
Each molecule was assayed against Neuropeptide S receptor (Homo sapiens) (UniProt Q6W5P4) (assay: Confirmation Concentration-Response Assay for Antagonists of the Neuropeptide S Receptor: cAMP Signal Transduction). Conditions: CHO-NPSR cells, cAMP TR-FRET, antagonist mode; series mostly up to 22.3 µM; activity change, negative = inhibition: at the top concentration.
Chain of Neuropeptide S receptor (Homo sapiens) (Q6W5P4 whole entry, looked up): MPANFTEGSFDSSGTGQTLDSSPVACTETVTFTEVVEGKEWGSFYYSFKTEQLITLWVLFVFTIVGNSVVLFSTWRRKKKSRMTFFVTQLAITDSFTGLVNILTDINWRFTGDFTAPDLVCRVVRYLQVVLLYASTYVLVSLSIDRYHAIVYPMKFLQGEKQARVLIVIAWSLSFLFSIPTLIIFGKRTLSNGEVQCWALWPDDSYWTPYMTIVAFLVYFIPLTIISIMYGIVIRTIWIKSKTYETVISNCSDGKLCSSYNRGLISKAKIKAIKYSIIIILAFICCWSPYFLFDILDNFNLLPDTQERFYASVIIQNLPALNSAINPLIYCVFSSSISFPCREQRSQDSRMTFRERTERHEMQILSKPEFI
Method in brief: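 LANCE TR-FRET cAMP read-out: 665/620 nm emission ratio, with the 620 nm donor channel also reported, after 2 h RT detection. Stably transfected CHO-NPSR cells got compound titrations and 100 nM NPS in stimulation reagent for 60 min at 37C. IC50 came from Hill fits.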
Potency is the fitted concentration of half-maximal effect.
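Throughout, for activity change, negative = inhibition: 0% = DMSO with NPS and full inhibition = wells lacking NPS.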

Potency, active:
O=C(Nc1ccc(Oc2c(F)c(F)c(F)c(F)c2F)cc1)OC1CCN2Cc3ccccc3N=C12 (stereo not drawn) 11.2 µM
C/C(=N\Nc1ncc(Cl)cc1Cl)c1ccccn1 5.62 µM
Cc1ccc(-c2ccc(/C=C3\C(=O)ON=C3c3ccccc3)o2)c([N+](=O)[O-])c1 2.82 µM
N=c1c2c(ccn1Cc1ccccc1)Oc1ccc3ccccc3c1C2c1ccccc1 (stereo not drawn) 2 µM
O=C1OC(c2ccccc2)(c2ccccc2)N2CCN(C(=O)NCc3ccc(F)cc3)CC12 (stereo not drawn) 0.0251 µM
CC1CCCCN1S(=O)(=O)c1ccc(C(=O)Nc2sccc2C(N)=O)cc1 (stereo not drawn) 12.6 µM and 14.1 µM
O=C(/C=C/c1ccco1)NC(=S)Nc1nc(-c2ccc3ccccc3c2)cs1 3.98 µM
CCOC(=O)CCC(=O)Nc1ncnc2c1C(c1ccccc1)c1c(ccc3ccccc13)O2 (stereo not drawn) 2 µM
Nc1ncnc2c1C(c1ccccc1)c1c(ccc3ccccc13)O2 (stereo not drawn) 1 µM
COc1ccc(NC(=O)/C(Cl)=C(/Cl)S(=O)Cc2ccc(C)cc2)cn1 (stereo not drawn) 2.24 µM
O=C(c1ccccc1)N(C(=O)c1ccccc1)c1ncnc2c1C(c1ccccc1)c1c(ccc3ccccc13)O2 (stereo not drawn) 3.16 µM
N=C1c2ccccc2CN1c1ccc(N2CCOCC2)c(S(=O)(=O)Nc2ccc(Cl)cc2)c1 4.47 µM
N=c1c2c(ccn1CCCc1ccccc1)Oc1ccc3ccccc3c1C2c1ccccc1 (stereo not drawn) 1.58 µM
N#CC1=C(NC=NCc2ccccc2)Oc2ccc3ccccc3c2C1c1ccccc1 (stereo not drawn) 1.58 µM

Activity change, negative = inhibition, inactive:
O=C(CSc1n[nH]c(-c2cccnc2)n1)Nc1ccnc2ccccc12 -2.52%
COC(=O)c1ccc(C(=O)OC)c(NC(=O)CSc2cccc[n+]2[O-])c1 -6.2%
Cc1ccc(Nc2cc(C)nn2-c2nc(C)cc(C)n2)cc1 -9.37%
COc1cccc(C2C(C#N)=C(NC(=O)CCc3ccccc3)Oc3ccc4ccccc4c32)c1 (stereo not drawn) -10.6%
Brc1ccc(CSc2ncn[nH]2)cc1 -6.38%
COc1ccc2nc(NC(=S)N(C)C)sc2c1 -7.19%
Cc1cc(OCC(=O)c2ccc(Br)cc2)ccc1N1C(=O)CCC1=O -12.9%
S=C(Nc1ccccn1)c1ccccn1 1.64%
Cc1cc(N/N=C/c2ccccc2[N+](=O)[O-])nc(-n2nc(C)cc2C)n1 -5.67%
C=CC1(C)CC(=O)C2(O)C(C)(O1)C(OC(C)=O)C(O)C1C(C)(C)CCC(O)C12C (stereo not drawn) 6.07% [at 0.188 µM]
O=c1cc(CNCCCO)c2ccccc2[nH]1 0.391%
CCSc1nc2c(c(=O)n1Cc1ccccc1)SC(C)C2 (stereo not drawn) -1.72%
CN(Cc1cc(=O)[nH]c2ccccc12)C(=O)c1ccccc1 -1.96%
c1ccc(-c2ccc(-c3nc(-c4cccnc4)no3)cc2)cc1 -15.5%
CN(C)c1nc(=Nc2cccc(Cl)c2)ss1 -8.2%
Oc1ccc(N=Nc2nccs2)c(O)c1 -6.18%
Cc1ccc(Cn2cc(SCC(=O)Nc3nccs3)c3ccccc32)cc1 -8.92%
C=CCNC(=O)/C(C#N)=C/c1cn(-c2ccccc2)nc1-c1ccc(OC)c([N+](=O)[O-])c1 -2.43%
C(=C\c1ccccc1)/C=N/N1CCN(c2ccccn2)CC1 5.88%
Cc1ccc2nc3ccc(N4CCCCCCC4)nn3c(=O)c2c1 -5.95%
CC(=O)n1nc2nc(C)cc(C)c2c1N 8.9%
CCOC(=O)c1cnc(-n2nc(C)cc2C)nc1NC1CCCC1 -9.26%
COc1ccc(N(CC(=O)Nc2cccc(SC)c2)S(C)(=O)=O)cc1Cl -14.4%
CCC(c1nnnn1C1CCCC1)N1CCN(c2ccccc2)CC1 (stereo not drawn) -5.45%
